Results as given in PubChem BioAssay (NCATS).
Where “and” joins values, the source holds several entries; their conditions need not be identical. Identical values can stand only once. Results filed as inconclusive are left out. Where a structure was tested more than once in an assay, its records may differ in their call. Calls of active or inactive are those of the source. Calls follow the shape of the dose curve; as a rule, active = well fitted curve in the direction sought with a large enough effect; inconclusive = small, poorly fitted or top-dose-only effect, or another doubt; inactive = no such curve, though single readings can be large; an effect the other way counts as inactive or inconclusive.

Assays:
[1] = biological target: Glutathione peroxidase 1 (Homo sapiens) (UniProt P07203); assay: Primary qHTS Assay for Inhibitors of Recombinant Selenoprotein Glutathione Peroxidase 1 (GPX1) (AID 1845191); conditions: recombinant GPX1, GR-coupled NADPH fluorescence, 15 min; series mostly up to 48.8 µM; also: nearly all actives have a fitted effect of over 65% in size; as to activity, negative = inhibition: % is scaled to controls: 0 for no effect and ±100 for the full control effect
Procedure, shortened: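 10 nM GPX1 + cpd, 30 min RT; start w/ 1 mM GSH, 0.5 mM cumene hydroperoxide, 0.5 mM NADPH, 100 nM GR, 0.01% BSA; buffer 50 mM Tris-HCl pH 7.5, 2 mM EDTA, 150 mM NaCl; Fl 340/450, 0 & 15 min.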

[2] = biological target: Phospholipid hydroperoxide glutathione peroxidase GPX4 (Homo sapiens) (UniProt P36969); assay: Primary qHTS Assay for Inhibitors of Recombinant Selenoprotein Glutathione Peroxidase 4 (GPX4) (AID 1845192); conditions: recombinant GPX4, GR-coupled NADPH fluorescence, 15 min; series mostly up to 50 µM; also: nearly all actives have a fitted effect of over 65% in size; also: potency is read from the fitted curve at half-maximal effect; as to activity change, negative = inhibition: % is scaled to controls: 0 for no effect and ±100 for the full control effect
Procedure, shortened: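 NADPH consumption, followed by fluorescence at 340/450 nm between 0 and 15 min, reports GPX4 activity via coupled glutathione reductase (100 nM). Enzyme 200 nM was pre-exposed to compound 30 min; 0.5 mM cumene hydroperoxide and 1 mM GSH served as substrates.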

[3] = biological target: Luciferin 4-monooxygenase (Photinus pyralis) (UniProt P08659); assay: Primary firefly luciferase (FLuc) qHTS assay for identification of artifact compounds. (AID 1845220); conditions: purified firefly luciferase, luminescence, 5 min; series mostly up to 54.1 µM; also: nearly all actives have a fitted effect of over 60% in size;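 as to activity change, negative = inhibition: plate controls were DMSO vehicle for no effect and no enzyme for full effect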
Procedure, shortened: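 Cell-free, 1536-well qHTS. Buffer pH 7.6 with 0.01% Tween-20 and 0.05% BSA; 10 uM D-luciferin, 10 uM ATP; 10 nM P. pyralis luciferase; luminescence after 5 min.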

[4] = Primary fluorescence-based thiol-reactive (MSTI) qHTS assay for identification of artifact compounds. (AID 1845221); conditions: MSTI thiol-reactivity probe, 1 h; series mostly up to 53.8 µM; also: nearly all actives have a fitted effect of over 65% in size; also: potency is read from the fitted curve at half-maximal effect;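 as to activity change, negative = thiol reactive: thiol-reactive compounds lower the probe fluorescence signal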
Procedure, shortened: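 Curve-fitted percent inhibition (4-parameter Hill) derived from fluorescence, Ex 525/Em 598 nm, scaled with Acetyl-MSTI and MSTI; 1 h incubation at room temperature.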

[5] = test system: Nanoluciferase (engineered Oplophorus gracilirostris luciferase); assay: Primary Nanoluciferase (NLuc) qHTS assay for identification of artifact compounds. (AID 1845222); conditions: NLuc-conditioned medium, Nano-Glo luminescence, 5 min; series mostly up to 54.1 µM;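 also: 0% = DMSO and -100% = no enzyme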
Procedure, shortened: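 Compounds are pinned into diluted (1:55) conditioned medium of NLuc-expressing S16 cells and held 15 min at room temperature protected from light. Nano-Glo substrate follows, and luminescence is read 5 min later.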

Sequence of Phospholipid hydroperoxide glutathione peroxidase GPX4 (Homo sapiens) (P36969 whole entry, looked up): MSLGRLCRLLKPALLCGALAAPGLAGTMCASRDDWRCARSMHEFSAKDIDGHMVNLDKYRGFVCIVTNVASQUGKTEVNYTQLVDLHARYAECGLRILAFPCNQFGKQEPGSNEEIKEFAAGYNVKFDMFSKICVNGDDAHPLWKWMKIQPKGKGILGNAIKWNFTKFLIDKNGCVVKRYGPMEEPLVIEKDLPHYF
Sequence of Glutathione peroxidase 1 (Homo sapiens) (P07203 whole entry, looked up): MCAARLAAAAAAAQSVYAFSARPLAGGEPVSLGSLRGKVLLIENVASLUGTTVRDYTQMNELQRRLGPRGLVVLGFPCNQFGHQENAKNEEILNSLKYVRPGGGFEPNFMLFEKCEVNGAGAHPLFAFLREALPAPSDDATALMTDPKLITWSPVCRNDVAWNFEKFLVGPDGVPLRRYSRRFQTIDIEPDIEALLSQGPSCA

C[C@@H]1C(=O)O[C@H]2CC34[C@H]5C[C@@H](C(C)(C)C)C36[C@@H](OC(=O)[C@@H]6O)O[C@@]4(C(=O)O5)[C@]21O (stereo not given in full)
inactive: Potency [1] | Potency [2] | Potency [3] | Potency [4] | Potency [5]

C=C/C=C/[C@@H]1OC[C@H](/C=C/C=C/C)[C@H]1O
inactive: Potency [1] | Potency [2] | Potency [3] | Potency [4] | Potency [5]

C=CC(C)(O)CC/C=C(\C)C(=O)OC1CC2(C(=O)O)CCC3(C)C(=CCC4C5(C)CCC(OC6OC(COC7OCC(O)C(O)C7O)C(O)C(OC7OCC(O)C(O)C7O)C6OC6OC(CO)C(O)C(O)C6OC6OCC(O)C(O)C6O)C(C)(C)C5CCC43C)C2CC1(C)C (stereo not given)
inactive: outcome [1] inactive [at 9.52 µM] | activity change, negative = inhibition [2] -6.88% [at 9.73 µM] | outcome [3] inactive [at 11.6 µM] | activity change, negative = thiol reactive [4] 122% [at 11.5 µM] | activity, negative = inhibition [5] 2.64% [at 11.6 µM]

CC(C)CC1(C(=O)OCc2ccc(O[C@@H]3O[C@H](CO)[C@@H](O)[C@H](O)[C@H]3O)cc2)CC(=O)OC(C(=O)O)CC(=O)OCC2OC(O1)C(OC(=O)/C=C/c1ccc(O)cc1)C(O)C2O (stereo not given in full)
inactive: Potency [1] | Potency [2] | activity change, negative = inhibition [3] 3.35% [at 11.6 µM] | activity change, negative = thiol reactive [4] 14.7% [at 11.5 µM] | activity, negative = inhibition [5] -4.21% [at 11.6 µM]

CN(C)C/C=C/C(=O)Nc1ccc(C(=O)Nc2cccc(Nc3ncc(Cl)c(-c4c[nH]c5ccccc45)n3)c2)cc1
inactive: Potency [1] | Potency [2] | Potency [3] | Potency [4] | Potency [5]

Nc1nonc1C(=Nc1ccc(F)c(Cl)c1)NO
inactive: Potency [1] | Potency [2] | Potency [3] | Potency [4] | Potency [5]

CC(=O)O[C@@H]1[C@H](O[C@@H]2OC[C@](O)(CO)[C@H]2O)[C@@H](O[C@@H]2O[C@@H](C)[C@H](O)[C@@H](O)[C@H]2O)[C@H](OC(=O)[C@]23CCC(C)(C)C[C@H]2C2=CCC4[C@@]5(C)C[C@H](O)[C@H](O[C@@H]6O[C@H](C(=O)O)[C@@H](O)[C@H](O)[C@H]6O)[C@@](C)(C(=O)O)C5CC[C@@]4(C)[C@]2(C)CC3)O[C@@H]1C (stereo not given in full)
inactive: Potency [1] | Potency [2] | activity change, negative = inhibition [3] 3.99% [at 11.6 µM] | activity change, negative = thiol reactive [4] 279% [at 11.5 µM] | activity, negative = inhibition [5] 2.83% [at 11.6 µM]

COc1cc(CC(COC2OC(CO)C(O)C(O)C2O)c2cc(/C=C/CO)cc(OC)c2O)ccc1O (stereo not given)
inactive: Potency [1] | Potency [2] | Potency [3] | Potency [5]
active: Potency [4] 9.22 µM

O=C(O)C[C@H](O)C[C@H](O)/C=C/c1c(C2CC2)nc2ccccc2c1-c1ccc(F)cc1
inactive and 22.4 µM (active): Potency [2]
inactive: Potency [1] | Potency [3] | Potency [4] | Potency [5]
